In PubChem BioAssay one finds z-score and composite z-score data, which are given here for eight molecules.

The nature of experiment [1]: optical density shifts of acrAB sulA E. coli – strain DRC41, OD650, 48 h, E. coli filamentation inducer project, primary screen (AID 1152).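 Note: E. coli MC1000 strain DRC41 lacking acrAB efflux pump and sulA.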 As to conditions: higher = more signal, called active from +8 up or from −8 down.
Experiment [2] in a line: probe aLefty1 binding on compound microarray – biochemical, small-molecule microarray, 635/667 nm fluorescence, primary screen (AID 1153).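 Note: score merges spot fluorescence with signal-to-noise ratio from the scanned slide images.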 The following applies: higher = more signal.
Experiment [3] in a line: plasmodial surface anion channel blockers, osmotic lysis – cell-based, P. falciparum Indochina, OD700, 1 h, primary screen (AID 1154). As to conditions: P. falciparum Indochina infected RBC osmotic lysis, higher = more signal, called active from +8 up or from −8 down.
Experiment [4] in a line: plasmodial surface anion channel blockers, osmotic lysis – cell-based, P. falciparum Indochina, OD700, 2 h, primary screen (AID 1155).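 Note: lysis reports solute entry through the parasite surface anion channel PSAC.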 The following applies: P. falciparum Indochina infected erythrocytes, higher = more signal, called active from +8 up or from −8 down.
Experiment [5] can be described thus: changes in parasitized red cell lysis, either direction – P. falciparum Indochina, OD700, 3 h, PSAC antagonist project, primary screen (AID 1156). The following applies: P. falciparum-infected erythrocytes, osmotic lysis, higher = more signal, called active from +8 up or from −8 down.
Experiment [6] in a line: plasmodial surface anion channel blockers, osmotic lysis – cell-based, P. falciparum Indochina, OD700, 18 h, primary screen (AID 1157). The following applies: P. falciparum Indochina infected erythrocytes, osmotic lysis OD700, 18 h; higher = more signal, called active from +8 up or from −8 down.
A short description of experiment [7]: S6 kinase pathway phospho-S6 level changes – cell-based, A549, cytoblot, luminescence, serum-stimulated, primary screen (AID 1158).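 Note: serum-stimulated A549 lung adenocarcinoma cells; signal is phosphorylated S6 detected by cytoblot immunostaining with HRP secondary.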 The following applies: 5 h, higher = more signal.
Experiment [8] deals with NADPH oxidase 2 (Homo sapiens) (UniProt P04839). Description: compounds shifting NOX2 Amplex Red fluorescence – cell-based, HEK293-NOX2, PMA-stimulated, NOX inhibitor project, primary screen (AID 1159). Note: test concentration not given here. As to conditions: 45 min, higher = more signal, called active from +8 up or from −8 down.
Sequence of NADPH oxidase 2 (Homo sapiens) (P04839 whole entry, looked up): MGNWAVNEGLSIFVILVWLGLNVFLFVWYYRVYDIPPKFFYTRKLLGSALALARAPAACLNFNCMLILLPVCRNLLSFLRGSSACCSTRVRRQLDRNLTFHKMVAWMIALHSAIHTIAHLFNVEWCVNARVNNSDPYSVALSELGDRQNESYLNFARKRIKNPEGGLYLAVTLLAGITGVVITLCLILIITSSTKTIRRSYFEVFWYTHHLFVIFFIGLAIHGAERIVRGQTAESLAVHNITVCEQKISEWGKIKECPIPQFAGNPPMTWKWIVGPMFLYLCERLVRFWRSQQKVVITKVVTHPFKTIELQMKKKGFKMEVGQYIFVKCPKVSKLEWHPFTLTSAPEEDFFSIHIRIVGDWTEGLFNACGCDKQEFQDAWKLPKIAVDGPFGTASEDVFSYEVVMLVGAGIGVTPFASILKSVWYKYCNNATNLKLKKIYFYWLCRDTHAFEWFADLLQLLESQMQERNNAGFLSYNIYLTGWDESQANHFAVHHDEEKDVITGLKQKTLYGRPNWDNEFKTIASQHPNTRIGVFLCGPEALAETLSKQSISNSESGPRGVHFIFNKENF
The target of experiment [9] is NADPH oxidase 4 (Homo sapiens) (UniProt Q9NPH5). As to the kind of experiment: compounds shifting NOX4 Amplex Red fluorescence – cell-based, HEK293-NOX4, tetracycline-induced, NOX inhibitor project, primary screen (AID 1160). The following applies: HEK293-NOX4, Amplex Red H2O2 fluorescence, 45 min; higher = more signal, called active from +8 up or from −8 down.
Sequence of NADPH oxidase 4 (Homo sapiens) (Q9NPH5 whole entry, looked up): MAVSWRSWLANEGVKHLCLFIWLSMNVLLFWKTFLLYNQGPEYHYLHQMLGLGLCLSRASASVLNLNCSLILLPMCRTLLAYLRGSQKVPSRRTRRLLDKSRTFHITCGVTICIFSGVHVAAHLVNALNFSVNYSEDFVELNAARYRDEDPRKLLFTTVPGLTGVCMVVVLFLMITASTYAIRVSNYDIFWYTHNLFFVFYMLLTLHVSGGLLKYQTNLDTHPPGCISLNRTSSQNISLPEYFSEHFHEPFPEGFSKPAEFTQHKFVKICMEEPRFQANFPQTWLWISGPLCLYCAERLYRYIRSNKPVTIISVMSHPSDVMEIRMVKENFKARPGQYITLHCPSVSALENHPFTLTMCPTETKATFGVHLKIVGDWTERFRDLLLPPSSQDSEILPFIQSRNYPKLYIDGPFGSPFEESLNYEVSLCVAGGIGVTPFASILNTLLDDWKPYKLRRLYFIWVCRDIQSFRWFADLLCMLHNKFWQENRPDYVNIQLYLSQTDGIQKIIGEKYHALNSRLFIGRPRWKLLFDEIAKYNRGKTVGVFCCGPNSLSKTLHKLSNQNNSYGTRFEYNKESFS
Experiment [10] addresses NADPH oxidase 5 (Homo sapiens) (UniProt Q96PH1). Description: compounds shifting NOX5 Amplex Red fluorescence – cell-based, HEK293-NOX5, NOX inhibitor project, primary screen (AID 1161). As to conditions: HEK293-NOX5, ionomycin, 45 min, higher = more signal.
The nature of experiment [11]: compound effects on lung adenocarcinoma cell viability – A549, calcein-AM fluorescence, 48 h, basal, profiling panel (AID 1162). Note: test concentration not given here. As to conditions: higher = more signal.
Experiment [12] in a line: compound effects on differentiated 3T3-L1 adipocyte viability – cell-based, 3T3-L1 adipocytes, calcein-AM fluorescence, 48 h, basal, profiling panel (AID 1163). Note: test concentration not given here. The following applies: 3T3-L1 adipocytes viability, higher = more signal.
A short description of experiment [13]: compound effects on hepatocellular carcinoma cell viability – HepG2, calcein-AM fluorescence, 48 h, basal, profiling panel (AID 1164). Note: test concentration not given here. The following applies: higher = more signal.
Experiment [14] is described as follows: compound effects on multiple myeloma cell viability – MM1S, calcein-AM fluorescence, 48 h, basal, profiling panel (AID 1165).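 Note: viability of MM1S multiple myeloma cells under basal unstimulated conditions; test concentration not given here.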 The following applies: higher = more signal.
The nature of experiment [15]: calcein-AM signal in unstimulated myeloma cells – cell-based, calcein-AM fluorescence, 48 h, PK04 Diversity Set, profiling panel (AID 1166).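 Note: cells grown under basal conditions without added stimulus; test concentration not given here.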 As to conditions: RPMI8226 myeloma viability, higher = more signal.
Experiment [16] in a line: JC-1 mitochondrial signal, unstimulated HepG2 cells – cell-based, JC-1 fluorescence, 24 h, 100 nL compound, profiling panel (AID 1167). Note: test concentration not given here. The following applies: HepG2 mitochondrial potential, higher = more signal.
Experiment [17] in a line: JC-1 mitochondrial signal, unstimulated adipocytes – cell-based, JC-1 fluorescence, 3T3-L1 adipocytes, 24 h, 100 nL compound, profiling panel (AID 1168). Note: test concentration not given here. As to conditions: JC-1 mitochondrial fluorescence, higher = more signal, called active from +8 up or from −8 down.
Experiment [18] in a line: JC-1 mitochondrial signal, unstimulated myeloma cells – cell-based, JC-1 fluorescence, RPMI8226, 24 h, 100 nL compound, profiling panel (AID 1169). Note: test concentration not given here. The following applies: JC-1 mitochondrial potential fluorescence, higher = more signal.
Experiment [19] can be described thus: JC-1 mitochondrial signal, unstimulated MM1S myeloma – cell-based, JC-1 fluorescence, 24 h, 100 nL compound, profiling panel (AID 1170). Note: test concentration not given here. As to conditions: MM1S mitochondrial potential, higher = more signal.
Experiment [20] is described as follows: resazurin metabolic signal in A549 cells – cell-based, resazurin fluorescence, 24 h, PK04 Diversity Set, profiling panel (AID 1171). Note: test concentration not given here. As to conditions: A549 viability, higher = more signal, called active from +8 up or from −8 down. (In general: The colour change of resazurin is a common sign of viable cells or microbes.)

Activity calls are given as the source filed them.

Sequence of NADPH oxidase 5 (Homo sapiens) (Q96PH1 whole entry, looked up): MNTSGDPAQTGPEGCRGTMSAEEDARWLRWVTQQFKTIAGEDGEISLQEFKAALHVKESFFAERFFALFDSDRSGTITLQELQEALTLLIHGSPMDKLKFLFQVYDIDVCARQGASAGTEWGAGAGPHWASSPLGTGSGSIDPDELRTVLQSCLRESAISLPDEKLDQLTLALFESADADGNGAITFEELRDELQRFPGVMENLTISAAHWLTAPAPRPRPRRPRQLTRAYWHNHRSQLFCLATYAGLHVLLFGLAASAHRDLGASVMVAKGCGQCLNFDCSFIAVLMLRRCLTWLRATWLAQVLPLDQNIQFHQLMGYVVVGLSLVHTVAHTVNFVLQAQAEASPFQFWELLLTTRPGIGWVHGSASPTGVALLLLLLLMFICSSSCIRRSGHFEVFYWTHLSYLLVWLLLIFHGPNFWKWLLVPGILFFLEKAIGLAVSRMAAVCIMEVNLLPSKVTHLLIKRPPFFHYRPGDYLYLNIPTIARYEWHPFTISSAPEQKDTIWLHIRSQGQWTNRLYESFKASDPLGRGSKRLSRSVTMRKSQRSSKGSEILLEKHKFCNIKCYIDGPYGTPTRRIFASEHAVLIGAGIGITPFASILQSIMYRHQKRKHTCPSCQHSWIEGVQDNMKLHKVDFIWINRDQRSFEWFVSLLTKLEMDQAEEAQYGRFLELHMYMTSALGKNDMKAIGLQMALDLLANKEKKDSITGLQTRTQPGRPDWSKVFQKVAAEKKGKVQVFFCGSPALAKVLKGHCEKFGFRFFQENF

For the molecule `Cc1ccc(S[C@]2(C(=O)NC(C)C)CC(=O)N(Cc3ccccc3C(F)(F)F)[C@@H]2c2ccc(CO)cc2I)cc1`, the z-score in experiment [1] is 0.346 (inactive); in [3] it was 11.2 (active); in [4], 0.141 (inactive); in experiment [5], 1.03 (inactive); in experiment [6] it was -0.945 (inactive); in experiment [7], 2.05. The z-score in experiment [8] was 0.95 (inactive); in experiment [9], -3.44 (inactive); in experiment [10], -1.78; in experiment [11] it was 0.0252; in experiment [12], 0.384; in experiment [13], -0.933. Further, the z-score in experiment [14] was -2.38; in experiment [15], -3.2; in experiment [16], -0.361; in experiment [17], -0.123 (inactive); in [18] it was -0.399; in [19], -2.48. The z-score in experiment [20] is 1.32 (inactive). The same molecule returned a composite z-score in experiment [2] of 0.135.
As to `CC1CC/C=C\[C@H]2OC34C=CCN(CCN5CCOCC5)C(=O)[C@H]3N(CCO)C(=O)[C@@H]4C2C(=O)O1` (stereo not given in full), the z-score was 0.413 (inactive) in experiment [1]; 3.04 (inactive) in [3]; 0.397 (inactive) in experiment [4]; -0.174 (inactive) in experiment [5]; 0.38 (inactive) in [6]; -0.0354 in experiment [7]. Moreover, the z-score in experiment [8] was 0.994 (inactive); in experiment [9] it was 0.221 (inactive); in experiment [10] it was 2.07; in experiment [11], -0.507; in experiment [12] it was 1.44; in experiment [13] it was -0.186. Besides, the z-score in experiment [14] is 0.237; in experiment [15], 0.143; in experiment [16], -0.382; in [17], -0.533 (inactive); in experiment [18], 0.673; in experiment [19] it was 0.671. The z-score in experiment [20] was -0.451 (inactive). The molecule further gave a composite z-score in experiment [2] of 0.213.
In the case of `COC(=O)[C@@]1(Cc2ccc(OC)cc2)[C@H]2c3cc(C(=O)N(C)C)n(Cc4ccccc4)c3C[C@H]2CN1C(=O)c1ccccc1`, the z-score in experiment [1] is -1.25 (inactive); in experiment [3], 0.49 (inactive); in experiment [4], 0.194 (inactive); in experiment [5] it was -1.39 (inactive); in experiment [6] it was 0.594 (inactive); in experiment [7], 0.686. Further, the z-score is -1.52 (inactive) in experiment [8]; -1.09 (inactive) in experiment [9]; 2.49 in [10]; 0.0457 in experiment [11]; 0.245 in experiment [12]; -2.3 in [13]. The z-score was -2.27 in experiment [14]; -2.17 in experiment [15]; 2.45 in experiment [16]; -0.45 (inactive) in experiment [17]; -0.398 in experiment [18]; -1.85 in experiment [19]. Also, the z-score in [20] was 0.616 (inactive). Further, the composite z-score in experiment [2] is 0.748.
As for `C#CCNC(=O)[C@H](Cc1ccccc1)NC(=O)[C@@H](N=[N+]=[N-])C(C)C`, the z-score in experiment [1] was 0.367 (inactive); in experiment [3], 0.0059 (inactive); in [4] it was 0.705 (inactive); in [5], 0.0901 (inactive); in experiment [6], 0.405 (inactive); in experiment [7] it was -0.52. Besides, the z-score in [8] was 0.291 (inactive); in [9], -0.18 (inactive); in [10], 0.323; in experiment [11] it was -0.447; in experiment [12], -0.804; in experiment [13], 0.0785. Also, the z-score is 0.579 in experiment [14]; 0.116 in [15]; -0.266 in experiment [16]; -0.503 (inactive) in experiment [17]; -0.205 in experiment [18]; 0.254 in [19]. Moreover, the z-score in [20] was 0.903 (inactive). Further, the composite z-score in experiment [2] is -0.145.
On to `COC(=O)[C@@]1(Cc2ccccc2)[C@H]2c3cc(C(=O)N4CCCC4)n(Cc4cc(F)cc5c4OCOC5)c3C[C@H]2CN1C(=O)c1ccccc1`, for which the z-score in [1] is -1.14 (inactive); in experiment [3], 2.98 (inactive); in [4], 0.589 (inactive); in [5], 0.804 (inactive); in experiment [6] it was 0.715 (inactive); in experiment [7] it was -0.163. Besides, the z-score in experiment [8] was 0.768 (inactive); in [9], 0.0378 (inactive); in experiment [10], -0.652; in [11], -0.927; in experiment [12] it was -0.888; in experiment [13], 0.162. The z-score in experiment [14] was 0.464; in [15] it was -0.0133; in experiment [16] it was 3.48; in experiment [17] it was 0.0248 (inactive); in experiment [18], -0.0359; in experiment [19], -0.977. Besides, the z-score in experiment [20] is -0.522 (inactive). The molecule further showed a composite z-score in experiment [2] of 0.0752.
For `COCCOC(=O)N1C(=O)[C@@]2(c3cc(C#CCC(C(=O)OC)C(=O)OC)ccc31)[C@H](c1ccc(OCCO)cc1)N1[C@H](c3ccccc3)[C@H](c3ccccc3)OC(=O)[C@H]1[C@@H]2C(=O)N1CCN(c2ncccn2)CC1`, the z-score in [1] is 1.89 (inactive); in [3] it was 6.55 (inactive); in [4] it was 1.35 (inactive); in experiment [5], 0.14 (inactive); in [6], -0.0311 (inactive); in [7], 1.72. Besides, the z-score is -0.105 (inactive) in [8]; -1.13 (inactive) in experiment [9]; -4.4 in experiment [10]; -0.828 in experiment [11]; 1.2 in [12]; -0.709 in experiment [13]. Further, the z-score is -0.0585 in experiment [14]; -1.07 in experiment [15]; -0.49 in experiment [16]; 0.436 (inactive) in experiment [17]; -0.262 in experiment [18]; -1.53 in experiment [19]. In addition, the z-score in [20] was 1.83 (inactive). The composite z-score in experiment [2] was determined as 0.297.
Regarding `CC(=O)N1Cc2ccccc2C[C@]2(N=C(c3ccc(OCCCO)cc3)O[C@@H]2c2ccccc2)C1=O`, the z-score is 1.23 (inactive) in [1]; 26 (active) in [3]; 16.1 (active) in experiment [4]; 1.17 (inactive) in experiment [5]; 3.32 (inactive) in experiment [6]; 0.463 in experiment [7]. For the same molecule, the z-score in experiment [8] is -1.31 (inactive); in experiment [9], 0.13 (inactive); in experiment [10], -1.9; in [11], -1.07; in [12] it was 0.749; in [13], -0.351. The z-score was -2.28 in experiment [14]; -3.5 in experiment [15]; 0.462 in experiment [16]; -0.202 (inactive) in [17]; -0.954 in [18]; -0.637 in [19]. For the same molecule, the z-score in experiment [20] was -2.76 (inactive). In addition, the composite z-score in experiment [2] is -0.0536.
For `COCCCNC(=O)[C@]1(CCC(=O)OC(C)(C)C)N=C(c2ccc(OCCCO)cc2)O[C@@H]1c1ccccc1`, the z-score was 0.134 (inactive) in [1]; 14.7 (active) in experiment [3]; 1.61 (inactive) in [4]; 0.58 (inactive) in experiment [5]; 0.57 (inactive) in experiment [6]; -0.507 in [7]. For the same molecule, the z-score in [8] was -0.00397 (inactive); in experiment [9], 0.689 (inactive); in [10], -0.139; in [11], 0.369; in [12] it was -0.342; in [13], -0.797. In addition, the z-score in [14] is 0.326; in [15], -0.0674; in experiment [16], -0.145; in [17], 0.0968 (inactive); in experiment [18], 0.86; in experiment [19], -0.705. In addition, in [20], the z-score was 0.119 (inactive). Also, the composite z-score in experiment [2] is -0.166.
